Compound activity deposited in PubChem by National Center for Advancing Translational Sciences (NCATS).
Nrf2 activator – activates Nrf2 signaling | AREc32 ARE-luciferase reporter (MCF7-derived line), luminescence, 24 h | Potency, µM (top dose mostly 46.1 µM), for inactives: at the highest dose activation, usual class: activators | actives 0.31% (n = 410,000); note: potency is the fitted concentration of half-maximal effect; % of control where 0% means no effect; nearly all actives have a fitted effect of over 65% in size
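Each well held 1000 AREc32 cells, which were incubated with compound for 24 hr at 37 deg C after overnight attachment, and ARE reporter activity was quantified by firefly luciferase luminescence.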
Nrf2 block – blocks Nrf2 signaling. A549 ARE-Fluc reporter, luciferase luminescence, 18-24 h. Potency, µM (series often up to 46 µM), for inactives: at the highest dose activity change, negative = inhibition, hits mostly inhibitors. AID 504444. actives 2.1% (n = 360,000); note: potency is the fitted concentration of half-maximal effect; % is set by controls: 0 for no effect and ±100 for the full control effect; nearly all actives have a fitted effect of over 60% in size
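Nrf2 function is reported as luminescence of an ARE-controlled luciferase in A549 cells. Compounds were tested at several concentrations, and a CellTiter-Fluor read on the same wells flagged cytotoxicity.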
ALOX12 inh – blocks human arachidonate 12S-lipoxygenase; purified 12hLO, xylenol orange hydroperoxide absorbance; P18054; actives 1.1% (n = 580,000); Potency, µM (top dose mostly 108 µM), for inactives: at the top dose activity change, negative = inhibition, actives largely listed as inhibitors; note: potency is the fitted concentration of half-maximal effect; % is set by controls: 0 for no effect and ±100 for the full control effect
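Hydroperoxide product was detected by ferrous iron/xylenol orange as the 573 to 405 nm absorbance ratio. Arachidonic acid at 40 uM (final) was turned over for 30 min at room temperature by 150 nM human 12hLO, pH 7.0 Hepes buffer, after 15 min compound preincubation.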
IDH1 R132H inh – inhibitors of human mutant IDH1 R132H; Potency, µM (doses to about 76.6 µM), for inactives: at the highest dose activity change, negative = inhibition, hits mostly inhibitors; actives 0.093% (n = 390,000); O75874; IDH1-R132H enzyme, NADPH consumption, diaphorase/resazurin fluorescence; note: potency is the fitted concentration of half-maximal effect; % is set by controls: 0 for no effect and ±100 for the full control effect; nearly all actives have a fitted effect of over 65% in size
Target sequence (O75874 whole entry R132H, stated change not applied): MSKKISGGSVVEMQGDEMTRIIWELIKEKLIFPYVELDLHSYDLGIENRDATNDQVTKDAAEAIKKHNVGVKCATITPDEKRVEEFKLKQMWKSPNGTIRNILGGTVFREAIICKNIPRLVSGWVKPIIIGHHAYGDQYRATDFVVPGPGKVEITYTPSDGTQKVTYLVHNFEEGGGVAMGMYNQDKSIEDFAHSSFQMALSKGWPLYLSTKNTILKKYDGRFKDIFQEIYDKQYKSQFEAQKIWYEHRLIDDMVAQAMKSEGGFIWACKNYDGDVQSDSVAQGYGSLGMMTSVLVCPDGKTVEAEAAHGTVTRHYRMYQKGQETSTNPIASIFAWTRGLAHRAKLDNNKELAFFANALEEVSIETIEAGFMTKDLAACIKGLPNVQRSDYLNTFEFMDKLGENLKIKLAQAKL
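IDH1-R132H (0.5 ug/mL dispensed) in pH 7.5 Tris buffer was preincubated 30 min with compound, then given a substrate mix of 0.016 mM NADPH and 2 mM alpha-KG for 80 min at room temperature; remaining NADPH was read by diaphorase/resazurin fluorescence.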
LDHA block – blocks human lactate dehydrogenase A; P00338; purified LDHA, NADH/diaphorase-resazurin fluorescence; active compounds read low; activity change, % (values are at about 110 or 230 µM); actives 0.15% (n = 480,000); in the data active = activity change below about -30%; inconclusive = mostly about -25% to -30%;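 note: plate controls were DMSO wells for no effect and wells without enzyme for full effect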
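Human LDH5 (2 nM) was incubated with 0.06 mM NADH and 0.2 mM pyruvate for 5 min at room temperature in Tris pH 7.4. Remaining NADH was coupled through diaphorase/resazurin, and resorufin fluorescence was read at 0 and 20 min.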
A549 viability – A549 cytotoxicity, counter-screen for Nrf2 inhibitors; A549 ARE-Fluc cells, CellTiter-Fluor viability, 18-24 h; Potency, µM (highest dose often 46 µM), for inactives: top-dose activity change, negative = cytotoxicity, usual class: inhibitors; actives 0.16% (n = 390,000); note: potency is the fitted concentration of half-maximal effect; % is set by controls: 0 for no effect and ±100 for the full control effect
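A549 ARE-Fluc cells in 5% FBS OPTI-MEM, 5000 cells/well, rested 2 h then exposed to compounds in concentration-response for 18-24 h at 37 °C. Viability by CellTiter-Fluor fluorescence (Ex 405/Em 525) after 30 min; luciferase luminescence (BugLite, 15 min, RT) read afterwards.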
* marks the source's active call; other numbers are inactive results; ? = inconclusive; . = not tested or not shown; [ ] = dose if it differs, or a comment. A selection: hits, their analogues and other compounds. The true share with any hit is near 2.7%. Unless noted, calls come from the whole dose curve; as a rule, active = well fitted curve in the direction sought with a large enough effect; inconclusive = small, poorly fitted or top-dose-only effect, or another doubt; inactive = no such curve, though single readings can be large; an effect the other way counts as inactive or inconclusive.

SMILES	Nrf2 activator	Nrf2 block	ALOX12 inh	IDH1 R132H inh	LDHA block	A549 viability
Cc1ccc(-n2nc3cc(C)c(NC(=S)NC(=O)/C=C/c4ccco4)cc3n2)cc1	3.0%	11.2%	44.7µM*	-1.6%	0.2	-0.7%
O=C(CSc1ccc(Cl)cc1)NCCSc1nc2ccccc2s1	.	.	?	.	17.1	.
COc1cc(/C=C(/C#N)C(=O)c2c(Cl)cccc2Cl)cc(OC)c1	.	.	28.2µM*	.	3.8	.
COC(=O)c1cc(Br)c(O)c(Br)c1	.	.	-19.8%	.	2.3	.
COc1cc(/C=C(/C#N)C(=O)Nc2cccc3ncccc23)cc(OC)c1OC	.	.	15.8µM*	.	19.4	.
Cc1cccc(C(=O)OCC(=O)c2c(N)n(CC(C)C)c(=O)n(C)c2=O)c1O	0.3%	18.4µM*	-6.7%	-3.1%	1.5	-15.4%
Cc1c(CC(=O)NCCCC(=O)O)c(=O)oc2cc3occ(-c4ccccc4)c3cc12	2.6%	0.0%	-16.9%	-1.5%	-4.8	2.9%
Cc1ccc(C2=NN(C(=O)CNc3ccc(C(=O)N(C)C)cc3)C(c3ccco3)C2)o1 (centres undefined)	.	.	?	.	10.8	.
O=C(CCCOc1ccccc1)OCC(=O)c1ccc(F)c(F)c1	.	.	2.0%	.	3.2	.
O=[N+]([O-])c1ccc(NN=Cc2ccccc2O)nc1	0.5%	?	1.4%	6.0%	-1.8	?
COc1ccccc1N1CCN(Cc2ccc(-c3ccccc3[N+](=O)[O-])o2)CC1	9.2%	23.1µM*	-25.9%	5.4%	4.6	-1.5%
O=C(CSc1nc(-c2ccco2)cc(C(F)(F)F)n1)Nc1ccc(C(=O)N2CCCCC2)cc1	0.0%	23.1µM*	?	5.5%	-2.3	-15.9%
CC1CCN(c2ccccc2NC(=O)c2ccc([N+](=O)[O-])o2)CC1	-0.2%	-34.4%	?	-2.4%	-2.8	-5.7%
O=C(Cc1cccc(F)c1)NCCc1nc2c(s1)CCCC2	.	.	?	.	2.3	.
COC(=O)c1ccccc1NC(=O)CN1CCC(n2nnc3cc(C(F)(F)F)ccc32)CC1	3.6%	-6.1%	0.0%	-0.1%	-3.9	5.8%
O=C(c1cnc(N2CCN(c3ncccn3)CC2)c2ccccc12)N1CCN(c2ccccn2)CC1	-0.1%	?	-8.3%	-2.5%	-8.2	-1.6%
Cc1[nH]n2c(=O)cc(-c3ccccc3Cl)nc2c1-c1ccccc1	-0.9%	18.4µM*	?	-6.8%	2.2	-18.0%
O=C(c1ccco1)N(CCC(c1ccccc1)c1ccco1)Cc1ccccc1 (centres undefined)	4.2%	-4.1%	?	-13.3%	-1.4	13.0%
Cc1cccc(N2CCN(C(=O)c3ccc4nc(-c5ccco5)c(-c5ccco5)nc4c3)CC2C)c1 (centres undefined)	-1.9%	20.6µM*	?	4.2%	4.9	?
Cc1ccccc1CN1CCN(C(=O)c2ccc3ccccc3n2)CC1	.	.	-23.9%	.	-0.4	.
Cc1csc(NC(=O)c2csc3ccccc23)n1	.	.	-3.3%	.	6.1	.
CCC(C)NS(=O)(=O)c1ccc(S(=O)(=O)N(CC(=O)Nc2ccccc2)Cc2ccco2)cc1 (centres undefined)	2.6%	13µM*	?	4.2%	5.5	-9.8%
O=C(/C=C/c1cccnc1)c1cccc(O)c1	-0.6%	-5.1%	8.91µM*	3.5%	1.3	1.1%
CN(Cc1ccccc1)C(=O)C[C@@H]1O[C@H](CNC(=O)Nc2cccc(F)c2)[C@@H](O)[C@H]1O	.	.	-3.9%[176 µM]	.	.	.
COc1cc(/C=C(/C#N)C(=O)c2c(Cl)cccc2Cl)cc(OC)c1O	.	.	?	.	15.5	.
SMILES	Nrf2 activator	Nrf2 block	ALOX12 inh	IDH1 R132H inh	LDHA block	A549 viability
O=C(NC1CCCCC1)c1cc(-c2ccc(Br)cc2)nc2ccccc12	.	.	0.2%	.	6.7	.
C/C(=N\Nc1cc(C(F)(F)F)ccc1Cl)c1ccccc1O	11.2µM*	2.8%	-18.8%	2.3%	1.4	14.2%
O=C(Nc1nnc(C2CC2)o1)c1ccc(S(=O)(=O)N2CCCc3ccccc32)cc1	-1.8%	10.3µM*	?	-4.1%	-2.1	-18.4%
N#Cc1nc(-c2ccc(S(=O)(=O)N3CCCCCC3)cc2)oc1N1CCOCC1	.	.	-16.8%	.	8.3	.
CCCN(CC(=O)Nc1ccccc1OC)C(=O)c1cc(-c2ccccc2)nn1-c1ccccc1	4.2%	-25.8%	44.7µM*	4.8%	-0.2	-6.9%
Fc1ccc(-c2nc(COc3c(Cl)cccc3Cl)co2)cc1	.	.	-28.2%	.	-1.3	.
CC(C)(C)c1ccc(-c2nc(C#N)c(NCc3ccccc3)o2)cc1	.	.	?	.	12.4	.
C/C(=N\NC(=O)C1CCCCC1)c1ccc(C2CCCCC2)cc1	.	.	7.7%	.	-0.8	.
CC(=O)c1ccc(N2CCN(C(=O)CCCc3nc4ccccc4s3)CC2)cc1	1.9%	14.6µM*	0.4%	9.3%	-5.4	2.6%
Cc1ccc(NC(=S)NNc2ncc(C(F)(F)F)cc2Cl)cc1	-2.7%	23.1µM*	-9.8%	0.9%	-7.9	-5.4%
Cc1ccc(C)c(-c2cc(C(=O)O)c3cc(C)ccc3n2)c1	.	.	-5.6%	.	4.8	.
COc1cccc(C(=O)COc2ccc(NC(=O)c3cccs3)cc2)c1	2.9%	?	1.5%	3.7%	-4.3	-20.7%
Cc1cccc(N2CCN(C(=O)C(NS(=O)(=O)c3cccs3)c3ccccc3)CC2)c1C (centres undefined)	-0.1%	9.2µM*	21.1%	3.6%	-10.8	-14.1%
c1ccc2c(c1)[nH]c1c(N3CCC4(CC3)OCCO4)ncnc12	3.4%	13µM*	.	1.6%	-16.0	-17.6%
CCNC(=O)[C@@H]1C[C@H](NC(=O)c2ccccc2)CN1Cc1scnc1C	.	.	2.6%	.	.	.
CCN(CC)S(=O)(=O)c1ccc(OC)c(NC(=O)c2ccc(N3CCCC3=O)cc2)c1	-0.3%	-0.6%	12.0%	-1.9%	-4.0	-6.9%
C/C(=N\Nc1ccc(F)cc1)c1sc2ccc(Cl)cc2c1C	.	.	?	.	6.0	.
O=C(/C=C/c1ccc(-c2ccccc2[N+](=O)[O-])o1)c1ccc(Br)cc1	2.51µM*	-7.5%	-19.1%	-6.0%	17.1	-0.4%
O=C(NNC(=O)c1sc2cccc(Cl)c2c1Cl)Nc1ccccc1	0.3%	?	-0.4%	2.8%	-17.5	-14.4%
FC(F)(F)c1ccc(C2[C@H]3CN(Cc4cccnc4)[C@H](c4ccccc4)C34CC2(c2cccnc2)C4)cc1 (some centres undefined)	-1.0%	25.9µM*	8.3%	-29.8%	0.9	?
CCOc1ccc(C(=O)NC(=S)Nc2ccccc2N2CCC(C)CC2)cc1[N+](=O)[O-]	0.2%	18.3%	35.5µM*	3.4%	-2.6	5.8%
Cn1c(CN2CCN(c3ccc(NS(C)(=O)=O)cc3Cl)CC2)nc2ccccc21	.	.	15.5%	.	-3.6	.
CS(=O)(=O)Nc1cccc(-c2cc(NCc3ccccc3)ncn2)c1	.	.	11.2µM*	.	.	.
COc1ccc(C(=O)NCCn2cc(SCC(=O)Nc3ccc(C)cc3)c3ccccc32)cc1	-0.8%	.	-21.4%	-6.4%	-1.8	-26.5%
